The values below come from PubChem BioAssay.

Activity calls are given as the source filed them.

Experiment [1] is described as follows: compound effects on lung adenocarcinoma cell viability – A549, calcein-AM fluorescence, 48 h, basal, profiling panel (AID 1162). The conditions noted are these: higher = more signal.
The nature of experiment [2]: compound effects on differentiated 3T3-L1 adipocyte viability – cell-based, 3T3-L1 adipocytes, calcein-AM fluorescence, 48 h, basal, profiling panel (AID 1163). The note with it: 3T3-L1 adipocytes viability, higher = more signal.
Experiment [3] in a line: compound effects on hepatocellular carcinoma cell viability – HepG2, calcein-AM fluorescence, 48 h, basal, profiling panel (AID 1164). The conditions noted are these: higher = more signal.
Experiment [4] can be described thus: compound effects on multiple myeloma cell viability – MM1S, calcein-AM fluorescence, 48 h, basal, profiling panel (AID 1165). The conditions noted are these: higher = more signal.
A short description of experiment [5]: calcein-AM signal in unstimulated myeloma cells – cell-based, calcein-AM fluorescence, 48 h, PK04 Diversity Set, profiling panel (AID 1166).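 Note: cells grown under basal conditions without added stimulus.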 The conditions noted are these: RPMI8226 myeloma viability, higher = more signal.
A short description of experiment [6]: JC-1 mitochondrial signal, unstimulated HepG2 cells – cell-based, JC-1 fluorescence, 24 h, 100 nL compound, profiling panel (AID 1167). The note with it: HepG2 mitochondrial potential, higher = more signal.
The nature of experiment [7]: JC-1 mitochondrial signal, unstimulated adipocytes – cell-based, JC-1 fluorescence, 3T3-L1 adipocytes, 24 h, 100 nL compound, profiling panel (AID 1168). The note with it: JC-1 mitochondrial fluorescence, higher = more signal, called active from +8 up or from −8 down.
Experiment [8] can be described thus: JC-1 mitochondrial signal, unstimulated myeloma cells – cell-based, JC-1 fluorescence, RPMI8226, 24 h, 100 nL compound, profiling panel (AID 1169). The conditions noted are these: JC-1 mitochondrial potential fluorescence, higher = more signal.
A short description of experiment [9]: JC-1 mitochondrial signal, unstimulated MM1S myeloma – cell-based, JC-1 fluorescence, 24 h, 100 nL compound, profiling panel (AID 1170). The note with it: MM1S mitochondrial potential, higher = more signal.
A short description of experiment [10]: resazurin metabolic signal in A549 cells – cell-based, resazurin fluorescence, 24 h, PK04 Diversity Set, profiling panel (AID 1171). The note with it: A549 viability, higher = more signal, called active from +8 up or from −8 down. In general terms: Resazurin is reduced to fluorescent resorufin, in cell work by metabolically active cells.
Note: test concentration not given here.

In the case of `O=C1O[C@@H](c2ccccc2)[C@@H](c2ccccc2)N2[C@@H](c3ccc(O)cc3)[C@]3(C(=O)Nc4ccc(C#CC5=CCCCC5)cc43)[C@@H](C(=O)NC[C@H](O)c3ccccc3)[C@H]12`, the z-score in [1] was 0.0793; in experiment [2], 0.294; in experiment [3], -1.86; in experiment [4], -3.33; in experiment [5] it was -4.54; in experiment [6], -2.26. Further, the z-score is 1.33 (inactive) in [7], -1.06 in experiment [8], -1.1 in experiment [9] and -1.49 (inactive) in [10].

Regarding `[N-]=[N+]=Nc1ccccc1[C@H]1OC(c2ccc(OCCCO)cc2)=N[C@@]1(Cc1ccccc1)C(=O)N1CCCCC1`, the z-score in experiment [1] was -0.127; in [2], -0.019; in experiment [3], -0.683; in experiment [4], -3.09; in [5] it was -3.83; in experiment [6] it was -0.251. Moreover, the z-score in experiment [7] is 1.44 (inactive); in experiment [8] it was -1.15; in experiment [9], -2.77; in experiment [10] it was -2.29 (inactive).

Consider `O=C1O[C@H](c2ccccc2)[C@H](c2ccccc2)N2[C@H]1[C@@H](C(=O)NC[C@H](O)c1ccccc1)[C@]1(C(=O)Nc3ccc(C#CCCO)cc31)[C@H]2c1ccc(OCCO)cc1`, for which the z-score in [1] is 1.12; in experiment [2], 1.25; in experiment [3] it was 1.49; in experiment [4], -0.156; in experiment [5] it was 0.868; in experiment [6], -0.274. The z-score is -0.0786 (inactive) in [7], -0.165 in [8], -0.389 in [9] and -0.0659 (inactive) in experiment [10].

Turning to `CCCCC(=C=CC[C@@H](O)c1ccccc1OCCO)C[C@@H](O)COCc1ccccc1`, the z-score in experiment [1] was 0.75; in experiment [2] it was 0.52; in experiment [3], 0.522; in experiment [4], -2.34; in experiment [5] it was -2.12; in [6], 0.554. The z-score was 0.623 (inactive) in experiment [7], -0.261 in experiment [8], 0.13 in [9] and 0.607 (inactive) in [10].

With `C=CCC(OC(C)=O)[C@@H]1[C@@H](N(Cc2ccc(-c3ccccc3)cc2)C(=O)Cc2ccc(F)cc2)c2cc(OCCCO)ccc2N1C(=O)Cc1ccc(OC)cc1` (stereo not given in full), the z-score was 0.178 in [1]; 0.0992 in experiment [2]; 0.833 in experiment [3]; 0.399 in experiment [4]; -0.279 in experiment [5]; 1.69 in [6]. The z-score in [7] is -1.02 (inactive); in [8], -0.112; in experiment [9], -0.362; in experiment [10] it was 0.084 (inactive).

`C#CCN([C@@H](Cc1ccc(O)cc1)C(=O)OC)[C@@H](/C=C/C1CC1)[C@H](O)Cc1ccccc1`: the z-score in experiment [1] was -3.21; in [2], -0.0073; in [3] it was -3.12; in [4] it was -3.28; in experiment [5] it was -4.06; in [6] it was -3.58. Besides, the z-score in [7] is -0.0474 (inactive); in experiment [8] it was -1.2; in experiment [9], -1.58; in experiment [10] it was -0.2 (inactive).

Take `C=CCC(OC(C)=O)[C@@H]1[C@@H](N(Cc2cccc3ccccc23)C(=O)c2cccc3ccccc23)c2cc(OCCCO)ccc2N1C(=O)c1ccc(-c2ccccc2)cc1` (stereo not given in full): the z-score in [1] is -0.545; in experiment [2] it was 0.511; in [3], 0.571; in experiment [4], 0.425; in experiment [5], 0.0712; in experiment [6], 1.61. The z-score in [7] was -0.632 (inactive); in [8] it was 0.72; in [9], -0.177; in experiment [10] it was -0.227 (inactive).

`COC(=O)c1c2oc(c1C(=O)OC)C(=O)N(Cc1ccccc1)Cc1cn(nn1)C[C@H](Cc1ccccc1)NC(=O)N[C@H](CO)CC2`: the z-score in experiment [1] is 2.05; in experiment [2], 0.92; in experiment [3], 0.377; in experiment [4], 1.18; in experiment [5], 1.75; in experiment [6], 1.9. Also, the z-score in experiment [7] was -0.397 (inactive); in [8] it was -0.201; in [9], -0.62; in experiment [10] it was 1.27 (inactive).

As for `C=CCOC(=O)[C@H]1[C@@H]2C(=O)O[C@@H](c3ccccc3)[C@@H](c3ccccc3)N2[C@@H](c2ccc(OCCOC(=O)[C@H]3C[C@H]4C(=O)N[C@@H](CC(C)C)C(=O)N4[C@H]3c3cccc(OCCO)c3)cc2)[C@]12C(=O)Nc1ccc(I)cc12`, the z-score in [1] is -0.681; in experiment [2], 0.329; in experiment [3], 0.281; in experiment [4], -1.15; in [5] it was -0.0034; in experiment [6] it was 1.69. The z-score in [7] is 0.681 (inactive); in experiment [8], -0.762; in experiment [9] it was -0.7; in [10] it was -0.0975 (inactive).

On to `CCOC(=O)C1=CC[C@@H](c2ccc(OCc3ccccc3)c(OC)c2)N(S(=O)(=O)c2ccc(C)cc2)[C@H]1c1ccc(SC)cc1`, for which the z-score is -0.568 in experiment [1]; 0.211 in [2]; 0.355 in experiment [3]; -0.821 in experiment [4]; -0.906 in experiment [5]; 1.37 in experiment [6]. In addition, the z-score in experiment [7] is -1.14 (inactive); in experiment [8], 0.419; in experiment [9], -0.598; in experiment [10] it was 1.33 (inactive).

Regarding `CCCC[C@@H]1C[C@H]1[C@@H](NC(=O)c1cccs1)c1ccc(C(F)(F)F)cc1`, the z-score in [1] was -1.36; in experiment [2], -0.249; in experiment [3] it was -0.655; in [4], -0.771; in experiment [5] it was -1.47; in experiment [6] it was -1.04. Also, the z-score was -1.23 (inactive) in [7], 0.404 in [8], -0.917 in [9] and 0.724 (inactive) in experiment [10].

`C=C(CCCC)/C(=C/C[C@@H](OC(=O)c1ccncc1)c1ccccc1OCCO)c1cnc2ccccc2c1`: the z-score was 0.453 in [1]; 1.21 in experiment [2]; -0.158 in experiment [3]; -3.2 in experiment [4]; -2 in experiment [5]; 1.41 in experiment [6]. The z-score in [7] was -2 (inactive); in [8] it was -0.629; in experiment [9], 1.46; in experiment [10], -0.488 (inactive).

As to `CCCC[C@@H](O)C1=C(COc2ccccc2)C[C@H]2C(=O)N(C)C(=O)[C@H]2[C@H]1CO`, the z-score in experiment [1] was 0.683; in experiment [2], 0.0659; in experiment [3], 1.54; in experiment [4], 0.196; in experiment [5] it was 0.131; in experiment [6], 1.11. Besides, the z-score is 0.56 (inactive) in experiment [7], 0.547 in experiment [8], -2.03 in experiment [9] and -0.703 (inactive) in experiment [10].

In the case of `NC(=O)NCC#Cc1ccc2c(c1)[C@]1(C(=O)N2)[C@H](C(=O)NC[C@H](O)c2ccccc2)[C@H]2C(=O)O[C@H](c3ccccc3)[C@H](c3ccccc3)N2[C@@H]1c1ccc(OCCO)cc1`, the z-score in experiment [1] was -0.313; in experiment [2], 0.468; in experiment [3], 0.0249; in experiment [4], -0.254; in [5] it was 1.25; in [6], -2.05. Moreover, the z-score is -0.183 (inactive) in [7], -1.1 in [8], -0.642 in experiment [9] and 0.818 (inactive) in experiment [10].

As to `CC(C)(C)N1CC=CC23O[C@@H]4C=CCOC(=O)[C@@H]4[C@H]2C(=O)N(CCCCCCO)[C@@H]3C1=O` (stereo not given in full), the z-score is -0.127 in experiment [1]; -0.739 in experiment [2]; -0.165 in [3]; 1.53 in [4]; 0.0749 in experiment [5]; -0.403 in experiment [6]. The z-score was 0.567 (inactive) in experiment [7], 0.799 in [8], -0.112 in experiment [9] and -0.0435 (inactive) in experiment [10].
